Reference: PubChem BioAssay AID1117283 (Broad Institute, 2014)
Potency and affinity values are given separately. Calls of active or inactive are those of the source.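 How the source made its calls: active means fluorescent signal decreased by at least 40%; inconclusive means no clear call, values can overlap the other calls; inactive means the rest, including activity opposite to the expected direction.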

Test: fibronectin fibrillogenesis inhibitors in fibroblasts, dose response, AH1F cells, Alexa488-fibronectin fluorescence, cherry-pick, set 2 (AID 1117283);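 further: AH1F fibroblasts given Alexa488-labelled fibronectin at 24 nM final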

SMILES	outcome
Cc1ccc(O)c(-c2cc(-c3cccc(Br)c3)n[nH]2)c1	inactive
C[C@@H]1CN([C@H](C)CO)C(=O)c2cc(-c3ccccc3)cnc2O[C@H]1CN(C)C(=O)c1cccc(F)c1	inactive
CCCCNC(=O)Nc1nc2ccc(CC)cc2s1	inactive
COC(=O)C[C@@H]1CC[C@@H]2[C@@H](COc3ccc(NC(=O)Cc4cccs4)cc3C(=O)N2C)O1	inactive
CO[C@H]1CN(C)C(=O)c2cc(NC(=O)Nc3ccc(Cl)c(Cl)c3)ccc2OC[C@H](C)NC[C@@H]1C	inactive
O=C(NCc1ccccc1)c1ccc(-c2cn[nH]c2)c2ccoc12	inactive
COc1ccc(Cl)cc1NC(=O)CSc1nc(Nc2ccccc2)nc(N2CCOCC2)n1	inactive
C[C@H]1CN([C@@H](C)CO)C(=O)c2cc(NC(=O)CCCN(C)C)ccc2O[C@@H]1CN(C)Cc1ccc(-c2ccccc2)cc1	inactive
CCc1ccc(NC(=O)CSc2nnc(-c3ccco3)o2)cc1	inactive
C[C@@H]1CN([C@@H](C)CO)C(=O)c2cc(NC(=O)CCCN(C)C)ccc2O[C@@H]1CN(C)Cc1ccc(-c2ccccc2)cc1	inactive
COc1ccccc1CNc1nc(NCc2cnc(C)cn2)c2sccc2n1	inactive
CO[C@H]1CN(C)C(=O)c2ccc(NC(=O)Nc3ccc(Cl)c(Cl)c3)cc2OC[C@H](C)NC[C@H]1C	inactive
Cn1cnc(S(=O)(=O)N2CCN(c3ccccc3)CC2)c1	inactive
CO[C@H]1CN(C)C(=O)c2ccc(NC(=O)c3ccc(-c4ccccc4)cc3)cc2OC[C@@H](C)NC[C@H]1C	inactive
O=S(=O)(c1cccc(F)c1)N1CC[C@@H]2[C@H](CO)Nc3ccc(-c4cccc(F)c4)cc3[C@@H]21	inactive
Cc1c(NC(=O)c2ccc3nsnc3c2)cccc1[N+](=O)[O-]	inactive
CC1OC(CC(=O)O)CC2=C1C(=O)c1c(O)cccc1C2=O (stereo unspecified)	inactive
Cc1ccc(S(=O)(=O)N2CC[C@@H]3[C@@H](CO)Nc4ccc(-c5cccc(C(=O)N(C)C)c5)cc4[C@@H]32)cc1	inactive

SMILES	outcome
C[C@@H]1CN([C@@H](C)CO)C(=O)c2cc(NC(=O)C3CCCCC3)ccc2O[C@@H]1CN(C)Cc1ccc(-c2ccccc2)cc1	inactive
C[C@H](CO)N1C[C@H](C)[C@@H](CN(C)C(=O)Nc2cccc3ccccc23)Oc2c(NC(=O)Nc3ccc(C(F)(F)F)cc3)cccc2C1=O	inactive
COC(=O)C[C@@H]1CC[C@H]2[C@@H](COc3ccc(NC(=O)Cc4cccs4)cc3C(=O)N2C)O1	inactive
N#C[C@H]1[C@H](c2ccccc2C2=CCCCC2)[C@H](CO)N1S(=O)(=O)c1ccccc1	inactive
N#Cc1ccc(-c2ccc3c(c2)[C@H]2[C@H](CCN2S(=O)(=O)c2cccc(F)c2)[C@H](CO)N3)cc1	inactive
CO[C@H]1CN(C)C(=O)c2cc(NC(=O)Nc3ccc(C(F)(F)F)cc3)ccc2OC[C@H](C)NC[C@H]1C	inactive
O=C(CCC(=O)c1cccs1)NCc1cccnc1	inactive
O=S(=O)(c1ccccc1F)N1CC[C@@H]2[C@@H](CO)Nc3ccc(-c4cccc(F)c4)cc3[C@@H]21	inactive
CC1CN(C(=O)c2cc3c(=O)n4ccccc4nc3n2C)CC(C)O1 (stereo unspecified)	inactive
CC(=O)Nc1cccc(-c2ccnc3c2CC(C)(C(=O)Nc2cccc(C(F)(F)F)c2)O3)c1 (stereo unspecified)	inactive
Cc1cc(C)n2ncc(C(=O)NCc3ccc(Cl)cc3)c2n1	inactive
O=C(Nc1ccc(Cl)cc1)N1C[C@H]2[C@@H](c3ccccc31)[C@H](CO)N2CC1CCCC1	inactive
COc1cccc(-c2ccc3c(c2)[C@H]2[C@H](CCN2S(=O)(=O)c2cccc(OC)c2)[C@H](CO)N3)c1	inactive
CO[C@@H]1CN(C)C(=O)c2cc(NC(=O)Nc3cc(Cl)cc(Cl)c3)ccc2OC[C@H](C)NC[C@@H]1C	inactive
CC(C)CNC(=O)c1coc(=O)c(Br)c1	inactive
COCC(=O)Nc1ccc2c(c1)C(=O)N(C)[C@@H]1CC[C@H](CC(=O)NCc3ccccc3Cl)O[C@@H]1CO2	inactive
C[C@H]1CN([C@@H](C)CO)C(=O)c2cc(NC(=O)CCCN(C)C)ccc2O[C@H]1CN(C)Cc1ccc(-c2ccccc2)cc1	inactive
C[C@@H]1CN([C@H](C)CO)C(=O)c2cc(NC(=O)C3CCCCC3)ccc2O[C@H]1CN(C)Cc1ccc(-c2ccccc2)cc1	inactive
